# From PubChem BioAssay AID652040 (Broad Institute, 2013)
# Measured potencies and affinities stand elsewhere. A number with no mark means an inactive call. The source made the active and inactive calls.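 How the source made its calls: active means falling luciferase signal whose fitted half-maximal concentration is at most twice the top tested dose; inconclusive means flat inhibition between 30 and 70% or a poor curve fit; inactive means the rest.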
# Test: off-target signal loss in HeLa-CEM21 co-culture – HeLa F-luc CTL cells, cherry-picked, counter-screen for HIV-1 Env fusion inhibitor project, dose response (AID 652040);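 further: 0% = median of neutral control wells and -100% = doxycycline 40 µg/mL wells; more negative values mean stronger loss of luciferase signal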
# Settings: HeLa-F-luc CTL cells with CEM21, firefly luciferase counterscreen; series mostly up to 35 µM
Compound,outcome,"activity change, negative = inhibition"
CCc1ccc(Nc2n[n+](-c3ccccc3)c(-c3c(Cl)cccc3Cl)s2)cc1,inactive,
CCOC(=O)C(C)Oc1cccc2c(=O)n(CC(=O)NCCc3ccc(OC)c(OC)c3)ccc12 (centres undefined),inactive,
O=C(COC(=O)c1cc(S(=O)(=O)N2CCOCC2)ccc1O)NCc1ccc2c(c1)OCO2,inactive,
COc1cc(-c2c(-c3cc(OC)c(OC)c(OC)c3)noc2C)ccc1F,inactive,
Cc1ccc(S(=O)(=O)N(C)c2ccc(C(=O)N3CCN(Cc4ccc5c(c4)OCO5)CC3)cc2)cc1,inactive,
CCCc1cc(=O)n2[nH]cc(-c3ccc(Cl)cc3)c2n1,inactive,
Cc1cc(Nc2cccc(C(F)(F)F)c2)cc(=O)n1-c1cccc(C(F)(F)F)c1,inactive,
CCCCCCCCN1C(=O)[C@H](CC(=O)NCc2cccs2)C[C@@]2(C(=O)OCC)CCCC=C12,inactive,
COC(=O)[C@@]1(Cc2ccc(F)cc2)[C@H]2c3cc(C(=O)N(C)C)n(CCO)c3C[C@H]2CN1C(=O)c1ccccc1,inactive,
Cc1nc2ccc(NC(=O)c3ccc(Cl)c(S(=O)(=O)N(C)c4ccccc4)c3)cc2s1,inactive,
C=CCNc1nc2c(c(=O)n(C)c(=O)n2C)n1CCCCCC,inactive,
O=S(=O)(NC1CC1)c1ccc(S(=O)(=O)N2CCCc3ccccc32)cc1,inactive,
Cc1oc(-c2ccccc2F)nc1CN1CCC(C(=O)NCCC2=CCCCC2)CC1,inactive,
Nc1nc2c(ncn2[C@@H]2O[C@H](C(=O)NCC(c3ccccc3)c3ccccc3)[C@@H](O)[C@H]2O)c(=O)[nH]1,inactive,
CCOC(=O)CN1CCCc2nc(C)c(C)cc21,inactive,
COc1ccc(CCNC(=O)C2CCCN(Cc3nc(-c4cccc(Cl)c4)oc3C)C2)cc1OC (centres undefined),inactive,
O=C(COC(=O)c1ncc(Cl)c(Cl)c1Cl)NCc1cccs1,inactive,
COc1ccccc1N1CCN(Cc2ccc(O)c3ncccc23)CC1,,166% [at 8 µM]
O=C(NNC(=O)C(c1ccccc1)c1ccccc1)c1ccccn1,inactive,
COc1ccc(-c2cn3c(C)c(C(=O)Nc4cccc(NC(C)=O)c4)sc3n2)cc1,inactive,
Cc1onc(-c2ccccc2)c1C(=O)Nc1ccc(Br)cc1Cl,inactive,
Cn1c(=O)c2c(nc(NCCc3ccccc3)n2Cc2ccccc2)n(C)c1=O,inactive,
CC1CCC(C(C)C)C(OC(=O)Cn2c(-c3ccc(Cl)cc3)[n+](C)c3ccccc32)C1 (centres undefined),,55.5% [at 8 µM]
COc1ccc(N2CCN(C(=O)C3CCC(Cn4c(=S)[nH]c5ccccc5c4=O)CC3)CC2)cc1 (centres undefined),inactive,
